Measured values published in the supplement of paper PMC3545927.
The list shows a part of the results. The true hit rate is not given.

Molecular target: furin, P09958
Experiment: furin cleavage Z-score vs untreated control; higher = more cleavage, active = 3.5 or more, inactive = 1 or less, 8 variable residues between constant flanks
Description: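 Multiplexed peptide-cDNA fusion cleavage assay. 8-mer variable peptides flanked by constant Cys-Ala (N-term) and Ala-Gly-Asn-Ala-Ser-Ala-Ser-Ala (C-term) and conjugated to a cDNA oligonucleotide were bead-immobilised via the N-terminus. They were treated with purified furin at a 1:10 enzyme:substrate ratio in 50 mM HEPES pH 7.5, 1 mM CaCl2, 100 mM NaCl for 7.5, 15 or 30 min. Released cDNA was counted by next-generation sequencing, and log counts versus no-furin controls were lowess-adjusted and converted to robust Z-scores.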

furin, P09958, sequence (P09958 whole entry): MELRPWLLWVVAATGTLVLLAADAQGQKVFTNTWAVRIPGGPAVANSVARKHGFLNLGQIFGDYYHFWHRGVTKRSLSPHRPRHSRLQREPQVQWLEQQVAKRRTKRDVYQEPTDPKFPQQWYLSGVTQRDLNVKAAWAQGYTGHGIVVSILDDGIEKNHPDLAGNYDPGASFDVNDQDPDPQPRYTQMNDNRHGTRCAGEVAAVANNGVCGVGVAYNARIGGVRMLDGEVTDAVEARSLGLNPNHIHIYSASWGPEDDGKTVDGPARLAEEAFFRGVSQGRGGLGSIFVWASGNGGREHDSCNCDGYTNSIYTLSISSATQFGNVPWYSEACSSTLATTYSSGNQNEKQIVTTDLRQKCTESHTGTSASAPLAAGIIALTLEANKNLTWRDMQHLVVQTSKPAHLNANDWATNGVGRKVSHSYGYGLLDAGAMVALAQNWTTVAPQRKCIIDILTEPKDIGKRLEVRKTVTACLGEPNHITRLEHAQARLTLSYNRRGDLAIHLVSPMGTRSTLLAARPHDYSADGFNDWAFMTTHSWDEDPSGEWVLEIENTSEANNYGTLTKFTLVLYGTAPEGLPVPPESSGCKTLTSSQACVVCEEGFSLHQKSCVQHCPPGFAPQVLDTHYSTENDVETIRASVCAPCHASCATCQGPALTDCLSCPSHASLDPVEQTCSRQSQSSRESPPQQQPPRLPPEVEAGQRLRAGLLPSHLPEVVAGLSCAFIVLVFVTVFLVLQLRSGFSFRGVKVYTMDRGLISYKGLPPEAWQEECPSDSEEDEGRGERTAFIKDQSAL

Row | Sequence | furin cleavage Z-score (7.5 min) | furin cleavage Z-score (15 min) | furin cleavage Z-score (30 min)
1 | CALGLLQTASAGNASASA [HC1027] | -0.682 (inactive) | -0.203 (inactive) | 0.0385 (inactive)
2 | CAVMAQLLRIAGNASASA [HC327] | -0.76 (inactive) | -0.535 (inactive) | -1.17 (inactive)
3 | CAEVVTSTCVAGNASASA [HC2240] | -0.298 (inactive) | -0.394 (inactive) | -0.1 (inactive)
4 | CANPSVAATLAGNASASA [HC788] | -2.1 (inactive) | 0.787 (inactive) | 0.461 (inactive)
5 | CAQPHRAQRSAGNASASA [FS-1153] | 6.97 (active) | 6.29 (active) | 6.74 (active)
6 | CAEYRRRGRSAGNASASA [FS-1123] | 4.99 (active) | 5.3 (active) | 5.5 (active)
7 | CAKNIRRGRSAGNASASA [FS-342] | 8.62 (active) | 9.43 (active) | 6.74 (active)
8 | CAEDTTPCSGAGNASASA [HC1971] | 0.299 (inactive) | -1.06 (inactive) | -0.5 (inactive)
9 | CAADGGCSGGAGNASASA [HC811] | -1.33 (inactive) | -0.697 (inactive) | -0.396 (inactive)
10 | CAERVTSTWVAGNASASA [HC2173] | -0.173 (inactive) | -0.632 (inactive) | -2.09 (inactive)
11 | CARPQRLIDHAGNASASA [FS-3020] | -0.401 (inactive) | -0.141 (inactive) | -0.235 (inactive)
12 | CARPVRGIHTAGNASASA [FS-3030] | 1.52 | 0.149 (inactive) | 3.15
13 | CARTGRSIVYAGNASASA [FS-2465] | 2.57 | 5.05 (active) | 6.39 (active)
14 | CACPNSSIVYAGNASASA [HC264] | 0.0997 (inactive) | 0.251 (inactive) | -0.406 (inactive)
15 | CARPPRSATAAGNASASA [FS-2058] | 1.66 | 4.98 (active) | 3.61 (active)
16 | CAAAPGAATAAGNASASA [HC1071] | -1.75 (inactive) | 0.135 (inactive) | -1.91 (inactive)
17 | CARPKKRAETAGNASASA [FS-1760] | -0.848 (inactive) | 2.01 | 0.187 (inactive)
18 | CARPRRLSTAAGNASASA [FS-3022] | -0.374 (inactive) | 0.291 (inactive) | 1.13
19 | CARTGRSREVAGNASASA [FS-3105] | 0.737 (inactive) | -1.37 (inactive) | 1.18
20 | CARPPRSPDHAGNASASA [FS-2740] | 4.56 (active) | 5.51 (active) | 4.52 (active)
21 | CARPPRSIVTAGNASASA [FS-2439] | 2.64 | 4.75 (active) | 6.76 (active)
22 | CASGTFPINAAGNASASA [HC1189] | -0.56 (inactive) | -1.29 (inactive) | -0.783 (inactive)
23 | CAGGCSGGAYAGNASASA [HC812] | 0.0451 (inactive) | -0.928 (inactive) | -1.91 (inactive)
24 | CAFLVQAWKSAGNASASA [HC1472] | -0.545 (inactive) | -1.14 (inactive) | 0.129 (inactive)
25 | CAPPGDPPQPAGNASASA [HC1545] | 0.491 (inactive) | -1.28 (inactive) | -0.552 (inactive)

Row | Sequence | furin cleavage Z-score (7.5 min) | furin cleavage Z-score (15 min) | furin cleavage Z-score (30 min)
26 | CAVQWMNRLIAGNASASA [HC1117] | -0.371 (inactive) | -0.656 (inactive) | -0.702 (inactive)
27 | CATYSRCGSGAGNASASA [HC457] | -0.645 (inactive) | -0.493 (inactive) | 0.00889 (inactive)
28 | CAAILHTPGCAGNASASA [HC270] | 0.368 (inactive) | 1.18 | -0.0199 (inactive)
29 | CARGPRSYPHAGNASASA [FS-2935] | -0.268 (inactive) | 1.01 | 0.916 (inactive)
30 | CARGPRSATHAGNASASA [FS-1894] | 3.56 (active) | 2.79 | 2.67
31 | CARLRRLLWIAGNASASA [FS-2044] | -1.02 (inactive) | -0.859 (inactive) | 0.923 (inactive)
32 | CARGPRSSSAAGNASASA [FS-1712] | -0.135 (inactive) | -0.114 (inactive) | -1.14 (inactive)
33 | CARPPREEGKAGNASASA [FS-2438] | -0.719 (inactive) | -0.617 (inactive) | -0.558 (inactive)
34 | CARLLRDADDAGNASASA [FS-2278] | -0.832 (inactive) | -0.574 (inactive) | -0.464 (inactive)
35 | CARPPRGFQPAGNASASA [FS-3019] | -1.18 (inactive) | -0.836 (inactive) | -0.248 (inactive)
36 | CARPPRSTCQAGNASASA [FS-2580] | 2.35 | 3.89 (active) | 3.84 (active)
37 | CARLLRSLTHAGNASASA [FS-2993] | 1.05 | 3.14 | 4.05 (active)
38 | CAIKGGRHLIAGNASASA [HC853] | -0.712 (inactive) | -0.368 (inactive) | 0.443 (inactive)
39 | CADGEVVTSTAGNASASA [HC2296] | 0.392 (inactive) | 0.826 (inactive) | -0.278 (inactive)
40 | CAVRLRAYMNAGNASASA [HC929] | 0.615 (inactive) | -1.18 (inactive) | 1.3
41 | CAYKVLVLNPAGNASASA [HC785] | 1.85 | -0.276 (inactive) | -1.39 (inactive)
42 | CARSKRDEKLAGNASASA [FS-2810] | 3.32 | 5.67 (active) | 5.15 (active)
43 | CARSGRDSGYAGNASASA [FS-2303] | -0.464 (inactive) | -0.846 (inactive) | -1.58 (inactive)
44 | CARSKRPSTDAGNASASA [FS-2606] | -0.273 (inactive) | 0.303 (inactive) | 0.307 (inactive)
45 | CARSKKPKGLAGNASASA [FS-3082] | 0.217 (inactive) | -0.722 (inactive) | -1.55 (inactive)
46 | CARSKRDSTYAGNASASA [FS-3169] | 6.51 (active) | 7.64 (active) | 7.09 (active)
47 | CARSKRRWAPAGNASASA [FS-2307] | 0.891 (inactive) | 0.79 (inactive) | 2.12
48 | CARSKRDPDLAGNASASA [FS-2087] | -0.408 (inactive) | 0.763 (inactive) | 0.503 (inactive)
49 | CARSKRYVHLAGNASASA [FS-2381] | 2.83 | 5.52 (active) | 7.4 (active)
50 | CARSKRDYTPAGNASASA [FS-1928] | 6.07 (active) | 5.96 (active) | 6.83 (active)
